The results in this text go back to PubChem BioAssay (Tox21).

Structures are written as SMILES. Values joined by “and” are separate entries in the source; they are usually repeats but may differ in a detail not shown here. Equal values may be shown once. Records with an inconclusive call do not appear. Where a structure was tested more than once in an assay, its records may differ in their call. Active and inactive are the calls of the source. Unless noted, the call rests on the fitted dose curve; in most records, active means well fitted curve in the direction sought with a large enough effect in the repeat runs; inconclusive means weak or mixed curves; inactive means no such curve, though single readings can be large; an effect the other way counts as inactive or inconclusive.

The nature of assay [1]: qHTS assay to identify small molecule antagonists of the glucocorticoid receptor (GR) signaling pathway - cell viability counter screen (AID 720693; further: nearly all actives have a fitted effect of over 55% in size). (In general: In qHTS, concentration-response curves come from the screen itself.)
Assay [2] in a line: qHTS assay for identifying genotoxic compounds that show differential cytotoxicity against isogenic chicken DT40 cell lines with known DNA damage response pathways - wild type cell line (AID 743012). Further: nearly all actives have a fitted effect of over 60% in size. Further: potency means the concentration at half of the fitted maximal effect. A digest of the protocol: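 Viability by ATP luminescence (CellTiter-Glo, 30 min RT) after 40 h compound treatment at 37 C/5% CO2, using 300 parental DNA repair-proficient DT40 cells per well.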

A short description of assay [3]: qHTS assay for identifying genotoxic compounds that show differential cytotoxicity against isogenic chicken DT40 cell lines with known DNA damage response pathways - Rev3 mutant cell line (AID 743014). Further: nearly all actives have a fitted effect of over 55% in size. Further: potency means the concentration at half of the fitted maximal effect.
Assay [4] in a line: qHTS assay for identifying genotoxic compounds that show differential cytotoxicity against isogenic chicken DT40 cell lines with known DNA damage response pathways - Rad54/Ku70 mutant cell line (AID 743015). Further: nearly all actives have a fitted effect of over 60% in size.
The nature of assay [5]: qHTS assay to identify small molecule antagonists of the androgen receptor (AR) signaling pathway using the MDA cell line - cell viability counter screen (AID 743041; further: nearly all actives have a fitted effect of over 45% in size). A digest of the protocol: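 qHTS viability read-out; MDA-kb2 AR-luc; R1881-stimulated; 16 h exposure at 37C, 0% CO2; CellTiter-Fluor, 30 min; fluorescence intensity.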
Assay [6] is described as follows: qHTS assay to identify small molecule antagonists of the thyroid receptor (TR) signaling pathway - cell viability counter screen (AID 743064). Further: nearly all actives have a fitted effect of over 50% in size. The gist of the method:
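Fluorescence from CellTiter-Fluor, added after 23.5 h exposure at 37 °C, reported viability of GH3.TRE-Luc cells co-treated with compound and 1 nM T3. Measured in the same wells as the luciferase TR readout.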

A short description of assay [7]: qHTS assay to identify small molecule antagonists of the thyroid receptor (TR) signaling pathway (AID 743065). Further: series mostly up to about 70 µM; nearly all actives have a fitted effect of over 55% in size. A digest of the protocol: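 GH3.TRE-Luc rat pituitary cells carrying two TR response elements driving luciferase were plated for 4 h, given compound plus 1 nM T3 (final), and incubated 23.5 h at 37 C. ONE-Glo luminescence measured reporter inhibition; CellTiter-Fluor fluorescence tracked cytotoxicity.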

Assay [8] relates to thyroid hormone receptor (rat, GH3 cells). Put plainly: qHTS assay to identify small molecule agonists of the thyroid receptor (TR) signaling pathway (AID 743066; calls by dose curve).
Assay [9] deals with Estrogen receptor (Homo sapiens) (UniProt P03372). Description: qHTS assay to identify small molecule antagonists of the estrogen receptor alpha (ER-alpha) signaling pathway (AID 743069; active means well fitted curve in the direction sought with a large enough effect in the signal ratio in the repeat runs, not every such curve was filed as active; the % refers to the signal ratio). A digest of the protocol: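 Screening used a UAS-driven beta-lactamase reporter integrated into HEK293 cells expressing ER-alpha, stimulated with 17beta-estradiol alongside test compounds over 18 hr at 37C; signal came from LiveBLAzer B/G FRET fluorescence.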
Sequence of Estrogen receptor (Homo sapiens) (P03372 whole entry, looked up): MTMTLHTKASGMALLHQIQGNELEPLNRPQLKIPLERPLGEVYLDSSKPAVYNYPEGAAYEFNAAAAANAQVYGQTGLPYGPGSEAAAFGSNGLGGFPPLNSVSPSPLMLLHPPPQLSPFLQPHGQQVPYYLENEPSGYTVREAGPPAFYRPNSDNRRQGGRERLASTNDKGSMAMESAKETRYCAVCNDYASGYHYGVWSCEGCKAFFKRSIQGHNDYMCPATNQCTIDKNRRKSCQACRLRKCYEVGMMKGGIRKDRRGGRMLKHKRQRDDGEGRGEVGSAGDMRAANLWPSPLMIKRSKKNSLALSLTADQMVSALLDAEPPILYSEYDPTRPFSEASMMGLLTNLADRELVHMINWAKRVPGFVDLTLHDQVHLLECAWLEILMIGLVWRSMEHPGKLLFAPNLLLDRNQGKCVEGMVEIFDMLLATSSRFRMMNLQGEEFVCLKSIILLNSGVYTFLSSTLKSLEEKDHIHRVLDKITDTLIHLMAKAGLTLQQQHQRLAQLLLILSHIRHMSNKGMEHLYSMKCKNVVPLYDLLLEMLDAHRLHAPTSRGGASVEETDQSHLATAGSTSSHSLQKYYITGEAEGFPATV

The nature of assay [10]: qHTS assay to identify small molecule antagonists of the estrogen receptor alpha (ER-alpha) signaling pathway - cell viability counter screen (AID 743074; calls by dose curve; further: nearly all actives have a fitted effect of over 45% in size).
For assay [11], the target named is Estrogen receptor (Homo sapiens) (UniProt P03372). Put plainly: qHTS assay to identify small molecule agonists of the estrogen receptor alpha (ER-alpha) signaling pathway (AID 743075; calls by dose curve).
The target is the same in assay [12]. Put plainly: qHTS assay to identify small molecule agonists of the estrogen receptor alpha (ER-alpha) signaling pathway using the BG1 cell line (AID 743079). Further: nearly all actives have a fitted effect of over 20% in size. Further: potency means the concentration at half of the fitted maximal effect.
Assay [13] in a line: qHTS assay to identify small molecule antagonists of the estrogen receptor alpha (ER-alpha) signaling pathway using the BG1 cell line (AID 743080; calls by dose curve;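 further: BG1 cells stimulated with 17beta-estradiol alongside compound; nearly all actives have a fitted effect of over 25% in size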; further: potency means the concentration at half of the fitted maximal effect). The gist of the method: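 Readout is ONE-Glo luminescence, taken 30 min at room temperature after reagent addition, preceded by a CellTiter-Fluor viability read; BG1-Luc-4E2 cells had received compound and 17beta-estradiol for 21.5 h at 37 C.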

Assay [14] can be described thus: qHTS assay to identify small molecule antagonists of the estrogen receptor alpha (ER-alpha) signaling pathway using the BG1 cell line - cell viability counter screen (AID 743081).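 Further: compound given together with 17beta-estradiol as the ER stimulus; series mostly up to about 70 µM; nearly all actives have a fitted effect of over 45% in size.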
The target in a further assay is Aromatase (Homo sapiens) (UniProt P11511). Description: qHTS assay to identify aromatase inhibitors (AID 743083). Further: series mostly up to about 70 µM; nearly all actives have a fitted effect of over 55% in size.
Sequence of Aromatase (Homo sapiens) (P11511 whole entry, looked up): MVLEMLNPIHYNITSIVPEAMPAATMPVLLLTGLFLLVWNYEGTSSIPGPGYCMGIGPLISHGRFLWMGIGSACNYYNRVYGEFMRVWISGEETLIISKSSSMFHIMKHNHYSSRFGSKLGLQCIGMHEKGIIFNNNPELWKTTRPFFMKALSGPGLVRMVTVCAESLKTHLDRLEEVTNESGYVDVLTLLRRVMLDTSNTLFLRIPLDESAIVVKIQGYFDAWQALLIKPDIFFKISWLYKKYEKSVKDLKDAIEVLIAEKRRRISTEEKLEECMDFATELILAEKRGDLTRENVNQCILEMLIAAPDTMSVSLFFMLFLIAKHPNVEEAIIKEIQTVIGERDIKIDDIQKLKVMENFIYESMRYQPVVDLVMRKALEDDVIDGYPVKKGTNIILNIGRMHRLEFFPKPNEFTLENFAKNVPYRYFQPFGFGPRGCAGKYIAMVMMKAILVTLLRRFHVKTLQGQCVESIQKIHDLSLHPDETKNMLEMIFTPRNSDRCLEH
Assay [15] in a line: qHTS assay to identify small molecule antagonists of the androgen receptor (AR) signaling pathway - cell viability counter screen (AID 743033; further: nearly all actives have a fitted effect of over 45% in size).
The target of assay [16] is Androgen receptor (Homo sapiens) (UniProt P10275). Put plainly: qHTS assay to identify small molecule antagonists of the androgen receptor (AR) signaling pathway (AID 743035; active means well fitted inhibition curve with a large enough effect in the signal ratio in the repeat runs, not every such curve was filed as active; the % refers to the signal ratio). A digest of the protocol: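 Antagonist mode: AR-bla HEK293 cells co-treated with test compounds and agonist R1881 for 16 h at 37C, 5% CO2. Beta-lactamase activity read as FRET fluorescence after 2 h room-temperature substrate loading.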
Sequence of Androgen receptor (Homo sapiens) (P10275 whole entry, looked up): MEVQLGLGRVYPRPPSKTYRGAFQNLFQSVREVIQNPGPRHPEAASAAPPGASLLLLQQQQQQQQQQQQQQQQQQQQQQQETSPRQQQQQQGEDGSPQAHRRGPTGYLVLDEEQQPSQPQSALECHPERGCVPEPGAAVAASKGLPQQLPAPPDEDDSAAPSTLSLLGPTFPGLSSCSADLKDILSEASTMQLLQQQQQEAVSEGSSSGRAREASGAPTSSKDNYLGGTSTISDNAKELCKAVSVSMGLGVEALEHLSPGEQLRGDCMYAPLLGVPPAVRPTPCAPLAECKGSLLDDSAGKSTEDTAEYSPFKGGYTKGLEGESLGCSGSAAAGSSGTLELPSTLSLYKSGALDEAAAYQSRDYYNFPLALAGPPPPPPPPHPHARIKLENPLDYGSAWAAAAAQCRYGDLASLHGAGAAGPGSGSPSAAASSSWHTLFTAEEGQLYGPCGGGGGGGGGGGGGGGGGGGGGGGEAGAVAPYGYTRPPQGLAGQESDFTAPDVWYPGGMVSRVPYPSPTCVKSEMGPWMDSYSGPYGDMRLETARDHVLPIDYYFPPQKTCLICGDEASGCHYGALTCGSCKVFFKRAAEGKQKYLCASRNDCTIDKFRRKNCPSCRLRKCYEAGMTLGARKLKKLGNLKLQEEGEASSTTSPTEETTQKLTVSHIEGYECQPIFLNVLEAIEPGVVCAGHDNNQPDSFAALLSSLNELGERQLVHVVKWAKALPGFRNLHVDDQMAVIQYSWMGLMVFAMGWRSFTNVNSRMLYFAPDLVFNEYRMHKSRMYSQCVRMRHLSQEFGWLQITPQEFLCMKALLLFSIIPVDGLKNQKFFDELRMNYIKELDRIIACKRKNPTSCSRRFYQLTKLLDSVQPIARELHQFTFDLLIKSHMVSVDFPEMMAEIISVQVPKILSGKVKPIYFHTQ

The target is the same in assay [17]. Description: qHTS assay to identify small molecule agonists of the androgen receptor (AR) signaling pathway using the MDA cell line (AID 743040; further: nearly all actives have a fitted effect of over 20% in size). A digest of the protocol: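 Agonist activity is measured as luciferase luminescence in human MDA-kb2 cells whose MMTV reporter responds to both AR and GR. Compounds in DMSO incubate 16 h at 37C, 0% CO2, and ONE-Glo is read after 30 min.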

Assay [18] has the same target. Description: qHTS assay to identify small molecule antagonists of the androgen receptor (AR) signaling pathway using the MDA cell line (AID 743042; further: nearly all actives have a fitted effect of over 55% in size). The gist of the method: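 MDA-kb2 cells (human breast carcinoma, stably carrying an MMTV-luciferase reporter responsive to AR and GR) were plated at 3,000 cells/well and preincubated 5 hr at 37C, then given compound plus R1881 agonist for 16 h. ONE-Glo luminescence was read.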

With `N[C@@H](Cc1c[nH]c2ccc(O)cc12)C(=O)O`, the Potency entry in assay [1], in assay [2], in assay [3], in assay [4], in assay [5] and in assay [6] was “inactive” throughout. In addition, the Potency result in [7], in assay [9], in [11], in [12], in [13] and in assay [14] was “inactive” in each case. Besides, the Potency entry with Aromatase (Homo sapiens) was “inactive”. For the same compound, the compound was classed as inactive in [8] and in assay [10].
As for `Cc1cccc(Nc2cc(Cl)nc(SCC(=O)O)n2)c1C`, the Potency entry in assay [1], in [2], in [3], in assay [16], in [17] and in assay [5] was “inactive” in each case. For the same compound, the Potency result in assay [18], in assay [6], in [7], in [9], in [11] and in assay [12] was “inactive” each time. The Potency result (in [13]; in assay [14]; in the assay with Aromatase (Homo sapiens)) was “inactive” throughout. For the same compound, the outcome in [15], in assay [8] and in assay [10] was inactive.
Regarding `CCOC(=O)C(C)(C)Oc1ccc(Cl)cc1`, the Potency entry in assay [1], in assay [2], in [3], in [4], in [5] and in [6] was “inactive” in each case. In addition, the Potency entry (in [7]; in assay [9]; in assay [11]; in assay [13]; in assay [14]; with Aromatase (Homo sapiens)) was “inactive” each time. The compound was classed as inactive in [8] and in [10]. Moreover, the Potency in [12] was 26.6 µM (active) and inactive.
Take `CCCCCCCCOc1ccc(C(=O)c2ccccc2)c(O)c1`: the Potency entry in assay [1], in assay [2], in assay [5], in assay [6], in [7] and in [9] was “inactive” each time. Also, the Potency result (in assay [11]; in [12]; in [14]; in the assay with Aromatase (Homo sapiens)) was “inactive” throughout. In addition, the Potency entry in [3] is “inactive and 61.1 µM (active)”; in [13] it was 12.3 µM (active) and 12.2 µM (active). Also, the outcome in [15], in assay [8] and in [10] was inactive.
Consider `C[C@]12C=CC(=O)C=C1CC[C@@H]1[C@@H]2C(=O)C[C@@]2(C)[C@H]1CC[C@]2(O)C(=O)CO`, for which the Potency result in assay [1], in [2], in [4], in assay [5], in assay [6] and in [7] was “inactive” in each case. For the same compound, the Potency entry (in assay [9]; in [11]; in assay [13]; in [14]; with Aromatase (Homo sapiens)) was “inactive” in each case. Also, the Potency entry is “inactive and 4.86 µM (active)” in assay [3]; “inactive and 54.5 µM (active)” in [12]. The call in [8] and in [10] was inactive.
For the compound `CCCCCCCC(=O)OCC(O)CO` (stereo not given), the Potency result in assay [1], in assay [2], in [3], in assay [4], in assay [5] and in assay [6] was “inactive” each time. Besides, the Potency result (in assay [7]; in assay [14]; with Aromatase (Homo sapiens)) was “inactive” in each case. Also, the outcome in assay [8] and in assay [10] was inactive.
For the compound `Cn1cnc2c1c(=O)[nH]c(=O)n2C`, the Potency entry in assay [1], in [2], in assay [3], in assay [4], in [5] and in [6] was “inactive” each time. Also, the Potency result (in assay [7]; in [14]; with Aromatase (Homo sapiens)) was “inactive” throughout. The result in assay [8] and in [10] was inactive.
As to `Cc1cnc(NC(=O)C2=C(O)c3ccccc3S(=O)(=O)N2C)s1`, the Potency result in assay [1], in assay [5], in assay [6], in assay [7], in assay [9] and in assay [11] was “inactive” each time. For the same compound, the Potency entry (in assay [13]; in assay [14]; in the assay with Aromatase (Homo sapiens)) was “inactive” in each case. The Potency was 26.6 µM (active) and inactive and 6.86 µM (active) in [2]; “inactive and 27.4 µM (active) and 8.63 µM (active)” in [3]; “inactive and 21.1 µM (active)” in [12]. The outcome in assay [15], in assay [8] and in assay [10] was inactive.
